High-throughput results from PubChem BioAssay.
Only some compounds are listed: those with a hit (about 32% of all), similar ones and a draw of the others.
PostGolgi yeast = phenotypic screen on post-Golgi transport, primary screen | post-Golgi transport phenotypic cell assay | inhibition, % at 10 µM | hit rate 0.9% among 98,000 | AID 739, 2007;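 note: yeast cells grown in 1536-well plates; yeast grown about 18 h at 30C before absorbance read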
CYP2C19 inh = blockers of cytochrome P450 2C19 activity – biochemical, luminescence, ADME assay, primary screen. inhibition, % at 5 µM. CYP2C19 Supersomes, luciferin-H EGE luminescence, 30 min. P33261. AID 778, 2007. hit rate 21% among 96,000;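 active = CYP2C19 inhibition above a set limit at 5 µM in the primary screen, cut at about 50% in these data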
Target sequence (P33261 whole entry, looked up): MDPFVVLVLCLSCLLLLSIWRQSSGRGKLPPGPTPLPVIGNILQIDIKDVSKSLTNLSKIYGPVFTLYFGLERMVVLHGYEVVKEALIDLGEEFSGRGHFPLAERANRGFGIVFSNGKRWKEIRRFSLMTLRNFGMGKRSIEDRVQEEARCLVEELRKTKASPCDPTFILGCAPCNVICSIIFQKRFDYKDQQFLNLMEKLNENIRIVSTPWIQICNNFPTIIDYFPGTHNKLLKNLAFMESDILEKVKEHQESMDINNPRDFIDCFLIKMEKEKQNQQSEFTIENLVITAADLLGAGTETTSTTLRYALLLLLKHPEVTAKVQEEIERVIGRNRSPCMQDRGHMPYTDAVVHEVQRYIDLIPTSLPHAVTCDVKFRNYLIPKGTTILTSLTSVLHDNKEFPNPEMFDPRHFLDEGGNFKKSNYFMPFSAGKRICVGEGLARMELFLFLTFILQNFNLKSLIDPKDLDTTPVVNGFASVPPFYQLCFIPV
CYP2C9 act = human CYP2C9 activators, primary screen, biochemical, luminescence; Cytochrome P450 2C9 (Homo sapiens), P11712; recombinant CYP2C9, luciferin-H conversion; hits give high values; factor 1 = untreated enzyme, 0 = blocked; activation factor at 5 µM; hit rate 1.4% among 96,000; AID 1024, 2008;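 active = activation factor of 2 or more for CYP2C9 at a 5 µM dose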
CYP2C9 inhib = blockers of cytochrome P450 2C9 activity – biochemical, luminescence, ADME assay, primary screen; hit rate 20% among 96,000; inhibition, % at 5 µM; CYP2C9 Supersomes, luciferin-H conversion; AID 777, 2007;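 active = blocking of liver enzyme CYP2C9 beyond about 50% at 5 µM, limit read from the data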
CYP2C19 activ = human CYP2C19 activators, primary screen, biochemical, luminescence | 96,000 tested, under 10 active | recombinant CYP2C19, luciferin-H EGE luminescence; hits give high values; 0 = fully inhibited enzyme, 1 = untreated enzyme | Cytochrome P450 2C19 (Homo sapiens), P33261 | activation factor at 5 µM;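 active = activation factor of at least 2 at 5 µM in the primary screen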
PostGolgi ctrl = growth inhibition of yeast control strain, primary screen, counter-screen for post-Golgi transport modulator project; efflux-deficient yeast background strain, growth absorbance A615, 16 h; inhibition, % at 10 µM; hit rate 5% among 98,000
Of the large screens only hits and unclear results are named; the others gave an inactive call. Cut-off read from the data, not from the text of the source, unless noted: active = inhibition above about 30%; inactive = the rest.

CCOc1ccccc1OCCCC(=O)N1CCN(S(=O)(=O)c2ccc(C)cc2)CC1	CYP2C19 inh 86
O=C(Nc1ncc([N+](=O)[O-])s1)C1CCN(S(=O)(=O)c2cnc[nH]2)CC1	CYP2C9 inhib 97
O=C(Cn1c(C(F)(F)F)nc2ccccc21)N1CCCC1	none
CC1(C)CC(=O)C2=C(C1)OC(N)=C(C#N)C2c1ccccc1 (centres undefined)	CYP2C19 inh 73
O=C1C(c2ccc(F)cc2)N(Cc2ccc3c(c2)OCO3)C(=O)CN1C1CCCCCC1 (centres undefined)	CYP2C9 inhib 56
O=S(=O)(c1cc(C(F)(F)F)ccc1Cl)N1CCCCCC1	none
Cc1ccccc1NC(=O)c1cc(S(=O)(=O)N2CCCCC2)cs1	CYP2C9 inhib 51
O=C(COc1ccc(Cl)cc1Cl)NCCSc1ccc(Cl)cc1	PostGolgi ctrl 43
Cc1cc(C)n(C(=O)c2ccc(S(=O)(=O)NCC3CCCO3)cc2)n1 (centres undefined)	CYP2C9 inhib 58
NC(=O)c1c(NC(=O)Cc2cccs2)sc2c1CCC2	CYP2C9 inhib 58
CCOc1ccc2nc(NC(=O)CN3CCC(n4nnc5cc(C(F)(F)F)ccc54)CC3)sc2c1	PostGolgi ctrl 35
Cc1ccc(SCC(=O)NCc2ccco2)cc1	none (no result: CYP2C19 inh, CYP2C9 act, CYP2C9 inhib, CYP2C19 activ)
COc1ccc(C(=O)c2coc3ccc(O)c(CN4CCCCC4)c23)cc1	none
CN(CCC#N)C(=O)CSc1ncnc2sc(-c3ccccc3)cc12	CYP2C9 inhib 50.5
CC(NC(N)=O)C12CC3CC(CC(C3)C1)C2 (centres undefined)	none
COc1ccc(OCC(=O)OCCN2C(=O)c3ccccc3C2=O)cc1	none
CN1C(=O)C(O)(CC(=O)c2ccccc2O)c2cc(Br)ccc21 (centres undefined)	CYP2C19 inh 97, CYP2C9 inhib 92
O=C(NNC(=O)c1sccc1-n1cccc1)c1cccc(Cl)c1	none
CCCn1c(-c2ccccc2)nc2c(=O)n(C)c(=O)[nH]c21	PostGolgi ctrl 35.8
COc1cc(Cl)c(C)cc1NC(=O)CSC	CYP2C19 inh 52
Cc1cc(C)n(S(=O)(=O)c2cc(C(=O)O)c(Cl)cc2Cl)n1	none (no result: PostGolgi yeast, PostGolgi ctrl)
COc1cc2[nH]c3c(=O)n(CCN(C(C)C)C(C)C)cnc3c2cc1OC	none
CCOC(=O)N1CCC(Nc2c(NCCCN(CC)c3cccc(C)c3)c(=O)c2=O)CC1	none
COc1ccc(OC)c(S(=O)(=O)N(C)CC(=O)Nc2cc(Cl)ccc2OC)c1	none (no result: CYP2C19 inh, CYP2C9 act, CYP2C9 inhib, CYP2C19 activ)
O=C(COC(=O)c1cc(S(=O)(=O)N2CCc3ccccc3C2)ccc1Cl)NCc1ccco1	CYP2C9 inhib 66.3
C=CCn1c(=O)c2ccccc2n2c(SCc3nc(N)nc(Nc4ccccc4C)n3)nnc12	none
Cc1ccccc1C1CC(c2ccc(F)cc2)Nc2nc(N)nn21 (centres undefined)	CYP2C19 inh 69.3, CYP2C9 inhib 84.5
CCOC(=O)c1sc(-c2ccccc2)cc1N	CYP2C19 inh 90, CYP2C9 inhib 80
Cc1ccc(C(C(=O)NC2CCCCC2)N(Cc2cccnc2)C(=O)C2COc3ccccc3O2)o1 (centres undefined)	none
CCOc1ccc2nc(SCC(=O)Nc3ncccn3)[nH]c2c1	none
Cc1ccc(-c2noc(CSc3nnnn3C3CCCCC3)n2)cc1	PostGolgi ctrl 39.6
Cc1ccc(-c2nc(CS(=O)CC(=O)NC3CCC(C)CC3)c(C)o2)cc1 (centres undefined)	CYP2C19 inh 67, CYP2C9 inhib 89
CC(O)c1cc2c(cc1NC(=O)c1cnn3c1NC(c1ccco1)CC3C(F)(F)F)OCO2 (centres undefined)	none
CCCN1CCC(NC(=O)Nc2ccccc2C(=O)OC)CC1	none
O=C(COc1ccc(Cl)cc1)NC1CCSC1=O (centres undefined)	CYP2C19 inh 65.4
O=c1ccc(Oc2nc(N3CCOCC3)nc(N3CCOCC3)n2)nn1-c1ccccc1	none
Cc1ccccc1CNC(=O)c1ccccc1N	none
CSc1ccc(-c2nnn(Cc3ccc(Br)cc3)n2)cc1	CYP2C19 inh 75.2
